The term inhibition denotes the relative decrease from the control value, in per cent.

The campaign covered roughly 290,000 compounds. About 27,000 (9.3%) were called active. Rule as the data show it: active = inhibition mostly above about 28% (no sharp cut-off); inactive = mostly below about 43%. For the sample, actives were picked, then their nearest neighbours and some compounds at random. Where a SMILES comes first, the peptide text is derived from it. [ ]: non-standard residue; d: D form. The star is where a group is joined. PhAc = O=C(Cc1ccccc1)*

This experiment is described as follows: A qHTS for Small Molecule Inhibitors of Shiga Toxin. Also: 0% is about no effect. The conditions noted are these: Vero cells, Shiga toxin protein synthesis inhibition reporter; at 38.7 µM, stronger effect = higher value. (In general: qHTS replaces the single test concentration by a dilution series.)
For the compound `Cc1ccc(-n2nc3cc(C)c(NC(=O)c4cccnc4)cc3n2)cc1`, the inhibition was 49% (active).

Take `COc1ccc(/C=N/NC(=O)c2ccc3c(c2)OCCO3)c(OC)c1`: the inhibition was 45.8% (inactive).

In the case of `CC(C)C[C@@H](NC(=O)[C@H]1CCCN1C(=O)Cc1ccccc1)C(N)=O` (PhAc-[dP]-[dL]-NH2), the inhibition was 6.07% (inactive).

On to `COc1ccc(OCc2ccc(-c3nc4ccccc4c(=O)n3N)o2)cc1`, for which the inhibition is 129% (active).

Regarding `COCCNC(=S)N(CCc1c(C)[nH]c2ccc(C)cc12)Cc1cccnc1`, the inhibition was 3.9% (inactive).

Turning to `COc1ccc(-c2onc(C)c2-c2ccc3c(c2)OCCO3)c(O)c1`, the inhibition was -15% (inactive).

Consider `CC(C)(C)c1ccc(Oc2ccc(N)cc2)cc1`, for which the inhibition is -23.2% (inactive).

For the compound `COc1ccc(NC(=O)NCc2ccc3c(c2)OCO3)c(OC)c1`, the inhibition was -9.62% (inactive).

As for `Cc1noc(C)c1C(=O)N1CCOCC1`, the inhibition was -7.37% (inactive).

Consider `O=C(CCCO)N/N=C/c1cc(Br)ccc1O`, for which the inhibition is 13.6% (inactive).

On to `CCn1nccc1C(=O)Nc1ccc(Cl)c(Cl)c1`, for which the inhibition is 81% (active).

In the case of `COc1ccc2[nH]c(C(=O)Nc3ccccc3Cl)cc2c1`, the inhibition was 46.8% (active).

Turning to `O=C(Nc1ccccc1N1CCN(C(=O)c2ccccc2)CC1)c1ccc2c(c1)OCO2`, the inhibition was -7.26% (inactive).

Take `CCOC(=O)N1CCN(C(=O)C2CCN(S(=O)(=O)c3cc(Cl)ccc3OCC)CC2)CC1`: the inhibition was -12.3% (inactive).

Consider `Cc1cccn2c(=O)c(C=O)c(Nc3ccc(S(N)(=O)=O)cc3)nc12`, for which the inhibition is 3.64% (inactive).

With `COC(=O)N/N=C/c1ccc(-c2ccc(Cl)c(Cl)c2)o1`, the inhibition is 59.7% (active).

As for `Cc1ccc(-c2csc(NNC(=O)c3ccccc3)n2)cc1`, the inhibition was 1.14% (inactive).

As for `CNC(=O)CN1C(=O)NC(c2ccccc2)(c2ccccc2)C1=O`, the inhibition is -7.36% (inactive).

On to `CCOC(=O)c1ccccc1NC(=O)COC(=O)CCC(=O)N1CCOCC1`, for which the inhibition was -9.24% (inactive).

Take `O=C1CN(Cc2ccccc2)S(=O)(=O)c2ccccc21`: the inhibition is -2.75% (inactive).

Turning to `CCOc1ccc2cc(C#N)c(SCC(=O)OC)nc2c1`, the inhibition was 135% (active).

`Cc1cc(Nc2ccc(C(=O)N3CCCCC3)cc2)c2cccc(C)c2n1`: the inhibition is -5.1% (inactive).

On to `O=C(CCCN1C(=O)/C(=C/c2cccs2)SC1=S)Nc1ccc(O)cc1`, for which the inhibition was 42.3% (inactive).

Turning to `CCNC(=S)N(CCN(CC)CC)Cc1cc2cc3c(cc2[nH]c1=O)OCO3`, the inhibition was -7.63% (inactive).

Take `O=C(N/N=C/c1ccccn1)c1cccc(NC(=O)c2ccc(Cl)cc2)c1`: the inhibition is 24.3% (inactive).

In the case of `O=C(O)c1ccc(N/N=C/c2cn(-c3ccccc3)nc2-c2cccs2)cc1`, the inhibition is 46.3% (inactive).

On to `Nc1nonc1-n1nnc(C(=O)N/N=C/c2ccc(Cl)cc2)c1-c1ccc2c(c1)OCO2`, for which the inhibition is -3.05% (inactive).

For `CCc1ccccc1S(=O)(=O)Cc1ccc(C(=O)NCCc2ccccc2)o1`, the inhibition was 6.5% (inactive).

For `CC(C)CN(CC(C)C)C(=O)CN1c2cccc3cccc(c23)S1(=O)=O`, the inhibition is 2.89% (inactive).

With `Cc1nnc(NC(=O)Nc2ccc(Cl)c(Cl)c2)s1`, the inhibition is -3.3% (inactive).

Turning to `CCc1cccc(NC(=O)CCCN2C(=O)C(c3ccccc3)Oc3cccnc32)c1` (stereo not drawn), the inhibition was -2.72% (inactive).

With `COc1cccc(OCCOc2cccc(/C=N/n3cnnc3)c2)c1`, the inhibition was 41.7% (active).

For the compound `CCOC(=O)[C@H]1[C@H]2COc3cc(OC)ccc3[C@@H]2N2C(=O)N(c3ccc(Br)cc3)C(=O)[C@@]12C`, the inhibition is -9.26% (inactive).

Turning to `COC(=O)c1c(C)[nH]c(C(=O)NCCc2ccc(S(N)(=O)=O)cc2)c1C`, the inhibition was 2.99% (inactive).

With `CCc1nc2nc(C)c(NS(=O)(=O)c3ccc4c(c3)CCCC4)c(=O)n2[nH]1`, the inhibition was -6.5% (inactive).

In the case of `CC(C)=CCCC1(C)C=Cc2c(ccc3c2[nH]c2cc(O)c(C)cc23)O1` (stereo not drawn), the inhibition is 23.1% (inactive).

Consider `O=C(CSc1nc2ccccc2[nH]1)Nc1nc(-c2ccccc2)c(-c2ccccc2)o1`, for which the inhibition is -6.45% (inactive).

Take `Cc1ccnc(N2C(=O)c3ccccc3C2Nc2ccc3c(c2)OCCO3)c1` (stereo not drawn): the inhibition is 162% (active).

Consider `O=C(Nc1ccc(Cl)c(Cl)c1)c1ccccc1NC(=O)C1CC=CCC1C(=O)O` (stereo not drawn), for which the inhibition was 59.4% (active).

Consider `Fc1cccc2ncnc(OCc3ccccc3)c12`, for which the inhibition is 5.51% (inactive).

`COc1cccc(C(=O)Nc2cccnc2)c1OC`: the inhibition is 2.65% (inactive).

On to `COc1ccccc1N(CC(=O)Nc1ccccc1C(=O)N1CCCC1)S(C)(=O)=O`, for which the inhibition is -2.57% (inactive).

Turning to `CCCCOC(=O)Nc1nccs1`, the inhibition is 7.37% (active).

Turning to `Cc1cc(=O)[nH]c2nnnn12`, the inhibition was -3.63% (inactive).

Take `CC(=O)N1c2ccc(S(=O)(=O)NCCC(=O)N(C)C3CCCCC3)cc2CC1C` (stereo not drawn): the inhibition is 2.29% (inactive).

Turning to `Cc1ccn(-c2cccc(-n3ccc(C)n3)n2)n1`, the inhibition was 132% (active).

For the compound `CCc1nnc(NC(=O)/C=C/c2ccc(C)o2)s1`, the inhibition was 26.8% (inactive).

Take `O=C(NCCCn1ccnc1)C1CCCN(S(=O)(=O)c2cc(Cl)ccc2Cl)C1` (stereo not drawn): the inhibition was -13% (inactive).

Regarding `COc1ccc(NC(=O)c2ccc(C#CC(C)(C)O)cc2)cc1`, the inhibition was 28% (inactive).

Turning to `CN(C)C(=O)Cn1c(=O)n(S(=O)(=O)c2ccccc2)c2ccccc21`, the inhibition was -3.04% (inactive).

For `Cc1cc(NC(=O)CCN2CCN(Cc3ccccc3)CC2)ccc1Br`, the inhibition was 3.31% (inactive).

Consider `Cc1ccc(-c2cn(S(=O)(=O)c3cccc([N+](=O)[O-])c3)nc2N)cc1`, for which the inhibition was 13.5% (inactive).

As to `Cc1ccnc(NC(=O)c2ccc(NC(=O)c3ccco3)cc2)c1`, the inhibition was 64.6% (active).

`O=C(Nc1ccccc1)c1ccc2c(c1)OCO2`: the inhibition is 58.7% (active).

As for `Cc1ccccc1NC(=O)CCOc1ccccc1`, the inhibition was 58% (active).

In the case of `COc1ccc(/C(N)=N/OC(=O)Oc2ccccc2)cc1`, the inhibition was -9.52% (inactive).

`O=C(CCc1ccc(S(=O)(=O)NC2CCCCC2)cc1)NCc1ccccc1`: the inhibition is -10% (inactive).

For the compound `Cn1nc(-c2ccccc2)c2cc([N+](=O)[O-])ccc21`, the inhibition is -6.77% (inactive).

Regarding `O=C(Cc1ccccc1)Nc1ccc(C(=O)Nc2ccccc2C(=O)O)cc1`, the inhibition is -19.6% (inactive).

As for `Cc1cccc(NC(=O)c2ccc3nsnc3c2)c1C`, the inhibition is 80% (active).

For the compound `Cc1ccccc1NC(=O)CSc1ccc2nnc(-c3ccccn3)n2n1`, the inhibition is 15.7% (inactive).

Turning to `CCCn1cc(S(=O)(=O)c2ccc(C)cc2)c(=O)c2cc(OCC)ccc21`, the inhibition was 3.51% (inactive).

Turning to `Cc1ccc(N(C(=O)c2snc(C(N)=O)c2N)C(C(=O)NCC2CCCO2)c2c[nH]c3ccccc23)cc1` (stereo not drawn), the inhibition was 23.7% (inactive).

For the origin of these results see PubChem BioAssay AID2315 (National Center for Advancing Translational Sciences (NCATS), 2010).
